Experimental data reported in PubChem BioAssay AID488784 (Sanford-Burnham Center for Chemical Genomics, 2010).
Screen size: about 1,000 compounds; about 700 (70%) were called active. The set was probably picked from earlier hits. These entries were drawn from the full list. Unmarked numbers belong to inactive results. No stated cut-off is given here; in the data, active means inhibition above about 50%; inactive means the rest.

Experiment: CASP1-PYCARD signaling inhibition in yeast, confirmatory test, counterassay for NLRP3 inhibitor program, one-dose (AID 488784)
Details: yeast expressing Caspase-1-ASC, luminescence counter screen; at 10 µM; stronger effect = higher value

| Structure (SMILES) | inhibition |
| --- | --- |
| CCCCCCCCCCCCn1ccc(=N)cc1 | 59% (active) |
| Cc1cc2ccccn2c1C(C[N+](=O)[O-])c1c(F)cccc1Cl (centres undefined) | 12.2% |
| Cc1ccc(-c2nc3ccccc3c(=O)n2-c2ccc(Br)cn2)cc1 | 44% |
| O=C1/C(=C\c2ccc3c(c2)OCO3)N2CCC1CC2 | 60.4% (active) |
